Source: the supplement of paper PMC12494721
Counter-ions that a name gives are not always drawn.

Experiments:
Settings in all cases: incubation time: 27 h, anaerobic, 37 °C;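 for the amine columns active = adjusted P below 0.05 in both replicates with a change the same way and a mean fold change under 0.8 or over 1.25; inactive = the rest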
[1] = test system: Clostridium sporogenes DSM 1664; assay: growth (OD595) fold change vs plate DMSO controls (fold change (ratio)); higher = more growth
In short: (§1)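 After 27 h at 37 °C under anaerobic conditions, 96-well cultures in mGAM were shaken and read at 595 nm. The readings were blank-subtracted, corrected for compound background using 20 µM compound solutions in water, and converted to OD with a calibration factor of 5. Growth is defined as the fold change over the median of DMSO controls on each plate. Fold changes above 1.5 were set to NA, and each value is the mean of 2 biological replicates.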

Escherichia coli IAI1 [2] = assay: as above
In short: as §1

[3] = test system: Klebsiella aerogenes DSM 30053; assay: as above
In short: as §1

[4] = test system: Ruminococcus gnavus DSM 108212; assay: as above
In short: as §1

[5] = test system: Klebsiella aerogenes DSM 30053; assay: fold change of Histamine concentration vs plate DMSO controls (fold change (ratio)); higher = more amine produced, active = hit call of the paper (significant change in both replicates, either direction)
In short: (§2)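 Amine values are fold changes relative to DMSO-only wells on the same plate. They derive from 27 h, 37 °C anaerobic mGAM cultures of four gut bacterial strains in 80 µL wells, dosed at 20 µM final, or 50 µM final for sweeteners. Extraction of the whole culture, LC–triple-quadrupole MS in dynamic MRM mode, external calibration curves and within-batch drift correction were used, with 2 biological replicates averaged.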

[6] = test system: Clostridium sporogenes DSM 1664; assay: fold change of Tryptamine concentration vs plate DMSO controls (fold change (ratio)); higher = more amine produced, active = hit call of the paper (significant change in both replicates, either direction)
In short: as §2

[7] = test system: Ruminococcus gnavus DSM 108212; assay: as above
In short: as §2

Escherichia coli IAI1 [8] = assay: fold change of Putrescine concentration vs plate DMSO controls (fold change (ratio)); higher = more amine produced, active = hit call of the paper (significant change in both replicates, either direction)
In short: as §2

[9] = test system: Klebsiella aerogenes DSM 30053; assay: as above
In short: as §2

Escherichia coli IAI1 [10] = assay: fold change of Cadaverine concentration vs plate DMSO controls (fold change (ratio)); higher = more amine produced, active = hit call of the paper (significant change in both replicates, either direction)
In short: as §2

[11] = test system: Klebsiella aerogenes DSM 30053; assay: as above
In short: as §2

[12] = test system: Ruminococcus gnavus DSM 108212; assay: fold change of 2-Phenylethylamine concentration vs plate DMSO controls (fold change (ratio)); higher = more amine produced, active = hit call of the paper (significant change in both replicates, either direction)
In short: as §2

Compound	growth [1]	growth (Escherichia coli IAI1 [2])	growth [3]	growth [4]	fold change of Histamine concentration [5]	fold change of Tryptamine concentration [6]	fold change of Tryptamine concentration [7]	fold change of Putrescine concentration (Escherichia coli IAI1 [8])	fold change of Putrescine concentration [9]	fold change of Cadaverine concentration (Escherichia coli IAI1 [10])	fold change of Cadaverine concentration [11]	fold change of 2-Phenylethylamine concentration [12]
Cc1scc2c1N(C(=O)CN1CCN(C)CC1)c1ccccc1NC2=O [Telenzepine dihydrochloride] (20 µM)	1.09	1.07	1	1.01	0.927 (inactive)	1.01 (inactive)	1.01 (inactive)	1.06 (inactive)	0.984 (inactive)	1 (inactive)	1.01 (inactive)	0.964 (inactive)
O=S(=O)(O)c1cc(O)ccc1O [Ethamsylate diethylammonium salt] (20 µM)	0.89	0.975	0.98	0.997	1.07 (inactive)	0.982 (inactive)	1.05 (inactive)	0.989 (inactive)	1.02 (inactive)	1.02 (inactive)	0.99 (inactive)	1.09 (inactive)
CC(C)(C)C(O)/C=C/c1ccc2c(c1)OCO2 (stereo not drawn) [Stiripentol] (20 µM)	1.04	1.03	1	0.89	1.03 (inactive)	0.927 (inactive)	1.04 (inactive)	1.01 (inactive)	1.01 (inactive)	1.03 (inactive)	0.985 (inactive)	0.981 (inactive)
CO/N=C(\C(=O)N[C@@H]1C(=O)N2C(C(=O)[O-])=C(C[n+]3cccc4c3CCC4)CS[C@H]12)c1csc(N)n1 [Cefpirome sulfate] (20 µM)	0.00168	0.00447	0.0713	0.108	0.122 (active)	0.0112 (active)	0.0828 (active)	0.213 (active)	0.347 (active)	0.645 (inactive)	1.09 (inactive)	0.0627 (active)
Nc1ncnc2c1ncn2[C@@H]1O[C@H](COP(=O)(O)O)[C@@H](O)[C@H]1O [5'-Adenylic acid] (50 µM)	0.902	0.983	1.04	1.03	0.938 (inactive)	0.951 (inactive)	1.01 (inactive)	1.01 (inactive)	1.03 (inactive)	0.905 (inactive)	1 (inactive)	0.989 (inactive)
CC(C)(Oc1ccc(CCNC(=O)c2ccc(Cl)cc2)cc1)C(=O)O [Bezafibrate] (20 µM)	1.06	1.01	0.993	0.854	0.964 (inactive)	0.996 (inactive)	1.01 (inactive)	0.997 (inactive)	0.991 (inactive)	0.983 (inactive)	0.992 (inactive)	1.01 (inactive)
CC(=O)SCC(Cc1ccccc1)C(=O)NCC(=O)OCc1ccccc1 (stereo not drawn) [Racecadotril] (20 µM)	1.06	1	0.986	0.929	0.978 (inactive)	0.941 (inactive)	1.01 (inactive)	0.991 (inactive)	0.991 (inactive)	0.985 (inactive)	0.999 (inactive)	0.954 (inactive)
CCN(CC)Cc1cc(Nc2ccnc3cc(Cl)ccc23)ccc1O [Amodiaquine dihydrochloride dihydrate] (20 µM)	0.973	0.964	0.915	1.02	1.03 (inactive)	1.01 (inactive)	1.01 (inactive)	0.928 (inactive)	1.01 (inactive)	0.967 (inactive)	0.978 (inactive)	1.03 (inactive)
CCN1CCC[C@H]1CNC(=O)c1c(OC)ccc(Br)c1OC [Remoxipride hydrochloride] (20 µM)	1.09	1.03	0.988	1.01	1.04 (inactive)	0.946 (inactive)	0.945 (inactive)	0.998 (inactive)	1.02 (inactive)	1.03 (inactive)	0.989 (inactive)	0.92 (inactive)
Cc1ncc([N+](=O)[O-])n1C [Dimetridazole] (20 µM)	0.0144	1.02	0.995	0.811	0.868 (inactive)	0.0153 (active)	0.218 (active)	1.05 (inactive)	1.01 (inactive)	1.07 (inactive)	1.01 (inactive)	0.218 (active)
C[C@]12CC[C@@H]3c4ccc(O)cc4CC[C@H]3[C@@H]1CCC2=O [Estrone] (20 µM)	1.03	1.02	1.03	1.01	1.07 (inactive)	1.06 (inactive)	0.894 (inactive)	1.04 (inactive)	1.02 (inactive)	1.02 (inactive)	1.01 (inactive)	0.884 (inactive)
Cc1ccc(O)c([C@H](CCN(C(C)C)C(C)C)c2ccccc2)c1 [Tolterodine tartrate] (20 µM)	0.996	1.24	1.04	1.14	0.956 (inactive)	1.01 (inactive)	0.997 (inactive)	1.27 (inactive)	1.01 (inactive)	0.926 (inactive)	1 (inactive)	0.994 (inactive)
OCC(CO)N[C@H]1C[C@](O)(CO)[C@@H](O)[C@H](O)[C@H]1O [Voglibose] (20 µM)	1.03	1.05	1.03	1.17	1.02 (inactive)	1.06 (inactive)	1.06 (inactive)	0.984 (inactive)	0.99 (inactive)	0.917 (inactive)	1.01 (inactive)	1.09 (inactive)
CC(C(=O)O)c1ccc2c(c1)CC(=O)c1ccccc1S2 (stereo not drawn) [Zaltoprofen] (20 µM)	0.876	0.998	0.985	0.873	1.1 (inactive)	1.01 (inactive)	1.12 (inactive)	1.01 (inactive)	1.04 (inactive)	0.931 (inactive)	1.05 (inactive)	1.33 (inactive)
CC(=O)NC[C@H]1CN(c2ccc(N3CCOCC3)c(F)c2)C(=O)O1 [Linezolid] (20 µM)	0	0.788	0.985	0.196	0.819 (inactive)	0.0335 (active)	0.112 (active)	0.59 (active)	1 (inactive)	0.777 (active)	1 (inactive)	0.119 (active)
Cc1ccc(-c2ncc(Cl)cc2-c2ccc(S(C)(=O)=O)cc2)cn1 [Etoricoxib] (20 µM)	1.04	1.02	1.14	0.73	0.814 (inactive)	1.16 (inactive)	1.1 (inactive)	1.05 (inactive)	0.959 (inactive)	0.905 (inactive)	1.03 (inactive)	1.19 (inactive)
CC(C)COCC(CN(Cc1ccccc1)c1ccccc1)N1CCCC1 (stereo not drawn) [Bepridil hydrochloride] (20 µM)	0.909	0.996	1.11	0.654	0.937 (inactive)	0.913 (inactive)	0.743 (active)	1.03 (inactive)	1.01 (inactive)	1.01 (inactive)	1.01 (inactive)	0.824 (inactive)
CN1CCc2cccc3c2[C@H]1Cc1ccc(O)c(O)c1-3 [R(-) Apomorphine hydrochloride hemihydrate] (20 µM)	1.05	1.03	1.05	1.17	1.02 (inactive)	0.988 (inactive)	0.997 (inactive)	0.98 (inactive)	0.978 (inactive)	1.04 (inactive)	0.992 (inactive)	1.01 (inactive)
CC(=O)CC(c1ccccc1)c1c(O)c2ccccc2oc1=O (stereo not drawn) [Warfarin] (20 µM)	1.08	1.21	0.97	1.12	1 (inactive)	1.05 (inactive)	0.84 (inactive)	1.22 (inactive)	0.989 (inactive)	0.958 (inactive)	0.984 (inactive)	0.758 (inactive)
COc1ccc(CN(CCN(C)C)c2ccccn2)cc1 [Pyrilamine maleate] (20 µM)	1.02	0.962	0.981	0.868	1.02 (inactive)	1.02 (inactive)	1.02 (inactive)	0.811 (inactive)	1.07 (inactive)	1.57 (active)	1.04 (inactive)	0.963 (inactive)
NC[C@@H]1O[C@@H](O[C@H]2[C@H](O)[C@@H](O[C@H]3O[C@H](CO)[C@@H](O)[C@H](N)[C@H]3O)[C@H](N)C[C@@H]2N)[C@@H](O)[C@H](O)[C@H]1O [Kanamycin A sulfate] (20 µM)	1.05	1.02	1.02	1.09	0.907 (inactive)	1.06 (inactive)	1.01 (inactive)	1.02 (inactive)	0.977 (inactive)	0.97 (inactive)	1.02 (inactive)	1.03 (inactive)
CCCCNC(=N)NC(=N)N [Buformin] (20 µM)	1.02	0.988	0.986	1	1.03 (inactive)	1.05 (inactive)	0.934 (inactive)	1.01 (inactive)	1.01 (inactive)	1.03 (inactive)	1 (inactive)	0.915 (inactive)
c1coc(CNc2ncnc3[nH]cnc23)c1 [Kinetin] (20 µM)	0.818	1.05	0.962	0.855	0.974 (inactive)	0.976 (inactive)	1.01 (inactive)	1.08 (inactive)	1.01 (inactive)	0.999 (inactive)	1.01 (inactive)	1.04 (inactive)
Oc1c(I)cc(Cl)c2cccnc12 [Clioquinol] (20 µM)	0.876	0.817	0.978	0.671	1.03 (inactive)	0.976 (inactive)	0.628 (active)	0.906 (inactive)	1.01 (inactive)	1.09 (inactive)	0.991 (inactive)	0.809 (inactive)
